From PubChem BioAssay (NCATS)
Inconclusive results are not listed. The source made the active and inactive calls. Calls come from the whole dose curve; as a rule, active = well fitted curve in the direction sought with a large enough effect; inconclusive = small, poorly fitted or top-dose-only effect, or another doubt; inactive = no such curve, though single readings can be large; an effect the other way counts as inactive or inconclusive.

Key:
[1] = tested on: NIH3T3; test: qHTS assay to identify novel small-molecules to repurpose for Merkel cell carcinoma treatment (AID 1296009); conditions: MCC and control cell lines, CellTiter-Glo viability, 72 h; series mostly up to 44.8 µM; note: nearly all actives have a fitted effect of over 60% in size
Method in brief: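 After compound transfer in DMSO, plates were kept 72 hr at 37 degree celsius. Luminescent ATP signal from CellTiter-Glo served as viability measure, normalized against DMSO and no-cell controls.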

[2] = tested on: C33A; test: Primary qHTS to identify gynecologic anti-cancer compounds using libraries of approved drugs and bioactive compounds (AID 1345084); conditions: Gynecologic cancer cell panel viability, ATPlite luminescence, 48 h; series mostly up to 57.5 µM; note: nearly all actives have a fitted effect of over 55% in size
Method in brief: (§1)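 Luminescence from the ATPlite ATP-monitoring reagent indicates viable cell number; lower signal means cytotoxicity. Cells received compound 16 h after seeding and were exposed for 48 h across five concentrations.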

[3] = tested on: CAOV3; test: as above; conditions: Gynecologic cancer cell panel viability, ATPlite luminescence, 48 h; series mostly up to 57.5 µM
Method in brief: as §1

[4] = tested on: CASKI; test: as above; conditions: Gynecologic cancer cell panel viability, ATPlite luminescence, 48 h; series mostly up to 57.5 µM
Method in brief: as §1

[5] = tested on: Es-2; test: as above; conditions: Gynecologic cancer cell panel viability, ATPlite luminescence, 48 h; series mostly up to 57.5 µM
Method in brief: as §1

[6] = tested on: HeLa; test: as above; conditions: Gynecologic cancer cell panel viability, ATPlite luminescence, 48 h; series mostly up to 57.5 µM
Method in brief: as §1

[7] = tested on: Hek293T; test: as above; conditions: Gynecologic cancer cell panel viability, ATPlite luminescence, 48 h, control line for the selectivity index; series mostly up to 57.5 µM
Method in brief: as §1

[8] = tested on: JEG-3; test: as above; conditions: Gynecologic cancer cell panel viability, ATPlite luminescence, 48 h; series mostly up to 57.5 µM
Method in brief: as §1

Measured: Potency

C=C1CCC2C(C)(C(=O)O)CCCC2(C)C1CCC1=CCOC1=O (stereo unspecified)
inactive: all assays above

CC(=O)OCC(=O)[C@@]12O[C@@H]1C[C@H]1[C@@H]3CC=C4C[C@@H](O)CC[C@]4(C)[C@H]3CC[C@@]12C
inactive: all assays above

C1=Cc2ccccc2C(=C2CCN(CCCCc3nn[nH]n3)CC2)c2ccccc21
inactive: all assays above

COc1cc(C(C)=O)c(OC)c2c1OC(C)(C)C=C2
inactive: all assays above

CCOc1ccc(CCNC(=O)c2cc3sc(Cl)cc3n2C)cc1OCC
inactive: all assays above

CC(=O)C1=C(O)C=C2Oc3c(C(C)=O)c(O)c(C)c(O)c3[C@]2(C)C1=O
inactive: all assays above

Cc1cc(F)ccc1[C@H]1C[C@@H](N2CCN3C(=O)CC[C@H]3C2)CCN1C(=O)N(C)[C@H](C)c1cc(C(F)(F)F)cc(C(F)(F)F)c1
not listed: [7]
inactive: all other assays above

CC1OC(=O)C[C@@H]2C(C(=O)O)=CO[C@@H](O[C@H]3O[C@H](CO)[C@@H](O)[C@H](O)[C@H]3O)[C@H]12 (stereo partly specified)
inactive: all assays above

CCn1c(=O)n([C@H]2CCCN(c3nccc(-c4cc5ccccc5o4)n3)C2)c2ccccc21
inactive: all assays above

COc1cc(N(C)CCN(C)C)c(N)cc1Nc1nccc(-c2cn(C)c3ccccc23)n1
inactive: all assays above

CC(C)c1cc(-c2ccc(F)c3ccccc23)nc(N)n1
inactive: all assays above

COc1ccc2c(c1O[C@H]1CCNC1)CCC2
inactive: all assays above

CC(=O)NC[C@H]1CN(c2ccc(N3CCSCC3)c(F)c2)C(=O)O1
inactive: all assays above

O=C(NCC1CCN(Cc2cccc(Cl)c2)CC1)[C@@H]1CCCN(c2ncnc3c2nc2n3CCCC2)C1
inactive: all assays above

O=C(c1ccccn1)N(Cc1cccs1)C1(C(=O)NC2CCCCC2)CCCCC1
inactive: all assays above

Cc1c(Cl)cccc1S(=O)(=O)Nc1nc(NCCc2ccccc2)nc2c1CN(Cc1ccccc1)CC2
inactive: all assays above

C/C=C/C=C/C(=O)O[C@@H]1C=C2COC(=O)[C@]2(O)[C@@]2(C)CCCC(C)(C)[C@H]12
inactive: all assays above

O=c1[nH]cnc2c([C@@H]3N[C@H](CO)[C@@H](O)[C@H]3O)c[nH]c12
inactive: all assays above

COC(=O)c1ccc2c(c1)[nH]c1ncnc(NCCCN3CCCCC3)c12
inactive: all assays above
